D1 antag: Antagonist of Human D 1 Dopamine Receptor: qHTS | D(1A) dopamine receptor (Homo sapiens), P21728 | HEK293 TREx D1 cells, calcium flux, dopamine EC80; hits give low values | activity change, negative = inhibition, % at 10 µM | actives 3.2% (n = 360,000) | AID 504652, 2011; in the data active means activity change below about -30%; further: on the % scale 0 is the no-effect control and ±100 the full control effect
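Allosteric or orthosteric antagonism assessed as attenuation of the calcium response to EC80 dopamine, added 180 s after compound, in induced HEK293 Trex D1 cells loaded with no-wash calcium dye.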
D1 potentiator: Potentiators of Human D1 Dopamine Receptor: qHTS; AID 504651, 2011; actives 0.036% (n = 360,000); D(1A) dopamine receptor (Homo sapiens), P21728; HEK293 TREx D1 cells, calcium flux, dopamine EC20 potentiation; potentiation, % at 10 µM; in the data active means potentiation above about 30%; further: 0% is about no effect
D1 ag: Allosteric Agonists of the Human D1 Dopamine Receptor: qHTS. HEK293 T-REx D1 cells, calcium flux, agonist mode. activation, % at 2 µM. actives 1% (n = 360,000); further: 0% is about no effect
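Agonism was scored from calcium flux recorded over 180 s (1 read/s) after pintool compound addition, following a 10-cycle baseline. Cells were inducible force-coupled HEK293 TREx D1, plated overnight at 30 C and loaded with no-wash calcium dye.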
TRHR ag: qHTS for Small Molecule Agonists and Allosteric Enhancers of Human TRH Receptor: Primary Screen for Agonists; Thyrotropin-releasing hormone receptor (Homo sapiens), P34981; activation, % at 2 µM; TRHR cells, calcium flux fluo-8, FDSS agonist mode; actives 0.18% (n = 360,000); further: 0% is about no effect
Target sequence (P34981 whole entry, looked up): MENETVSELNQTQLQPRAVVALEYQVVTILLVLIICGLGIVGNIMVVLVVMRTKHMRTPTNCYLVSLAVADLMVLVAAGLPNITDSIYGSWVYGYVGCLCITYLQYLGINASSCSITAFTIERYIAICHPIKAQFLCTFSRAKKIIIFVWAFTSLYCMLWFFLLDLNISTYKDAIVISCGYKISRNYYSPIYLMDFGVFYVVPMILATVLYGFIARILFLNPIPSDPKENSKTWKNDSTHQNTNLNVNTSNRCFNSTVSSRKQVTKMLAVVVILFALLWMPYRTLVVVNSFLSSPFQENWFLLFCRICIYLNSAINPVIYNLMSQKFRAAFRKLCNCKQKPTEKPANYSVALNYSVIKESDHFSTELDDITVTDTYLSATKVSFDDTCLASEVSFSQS
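Fluo-8-loaded TRHR cells; 10 s baseline, compound added, kinetic Ca2+ fluorescence read 1/s, agonist mode.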
TRHR enhancer: qHTS for Small Molecule Agonists and Allosteric Enhancers of Human TRH Receptor: Primary Screen for Enhancers. Thyrotropin-releasing hormone receptor (Homo sapiens), P34981. TRHR cells, fluo-8 calcium fluorescence, EC20 TRH enhancement. enhancement, % at 2 µM. actives 0.66% (n = 360,000); in the data active means enhancement above about 30%; further: 0% is about no effect
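Enhancer read-out: after compound pinning and an initial kinetic agonist-mode read, an EC20 of TRH (10 nM final) was injected and fluo-8 calcium signal (Ex 480/Em 530) followed at 1 s/cycle for 100 cycles in TRHR-expressing cells.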
USP1 inh: Inhibitors of USP1/UAF1: Primary Screen. Ubiquitin carboxyl-terminal hydrolase 1 (Homo sapiens), O94782. recombinant USP1/UAF1, Ub-Rhodamine cleavage fluorescence. Potency, µM (doses to about 57.1 µM), for inactives: at the highest dose activity change, negative = inhibition, usual class: inhibitors. actives 0.23% (n = 390,000). AID 743255, 2014; active means well fitted inhibition curve with a large enough effect; inconclusive means small, poorly fitted or top-dose-only effect; inactive means no such curve, though single readings can be large or run the other way; further: potency means the concentration at half of the fitted maximal effect; on the % scale 0 is the no-effect control and ±100 the full control effect; nearly all actives have a fitted effect of over 60% in size
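In this screen, compounds sit with the deubiquitinase complex (1nM) for 15 min at room temperature before Ub-Rho is added at 150nM final. Fluorescence rise is then followed for 6 reads every 60 seconds.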
The depositor's hits bear a star; u = inconclusive; x = no result given. Sampled rows, rich in hits. Any-hit rate of the full collection: about 4.4%. Unless noted, no stated cut-off is given here; in the data, active means activation above about 30%; inactive means the rest.

SMILES | D1 antag | D1 potentiator | D1 ag | TRHR ag | TRHR enhancer | USP1 inh
COc1ccc(N2C(=O)CSC23C(=O)N(CC(=O)NCCc2ccccc2)c2ccccc23)cc1 (configuration not stated) | -14 | -2 | 5 | -1 | 10 | -32%
CN(C(=O)c1ccno1)c1nnc(-c2ccccn2)s1 | -35* | -12 | 0 | 0 | 6 | 3%
COc1cccc(CNC(=O)Cn2c(=O)ccc3cc(S(=O)(=O)N4CCCC4)ccc32)c1 | 15 | 2 | 0 | 0 | 9 | -24%
COc1cccc(Nc2nc(C#N)nc(NC3CCCC3)n2)c1 | -33* | 0 | 5 | -3 | -5 | x
COc1ccc(/C=C\c2onc(C)c2S(=O)(=O)N2CCC(C(=O)Nc3cccc(Cl)c3)CC2)cc1 | -27 | 0 | 3 | 2 | 5 | -12%
Fc1cccc(CSc2ccc(-c3ccc4c(c3)OCO4)nn2)c1 | 5 | -5 | 6 | 2 | 1 | -16%
CC(=O)c1cc(CN2CCCCC2)cc(OC(C)C)c1 | -45* | -7 | 3 | 0 | -1 | -20%
COc1ccc(OC)c(CN2CCCCCC2)c1 | 16 | -3 | 4 | 0 | -1 | 0%
Cc1cc(C)c2c(c1)C1C=CCC1C(C(=O)O)N2 (configuration not stated) | 12 | 10 | 0 | 1 | -3 | x
O=C1C2C(C(=O)N1/N=C/c1cc([N+](=O)[O-])c(O)cc1O)C1C=CC2C12CC2 (configuration not stated) | -4 | -1 | 1 | -2 | 3 | -1%
CC(=O)c1cccc(NC(=S)NCc2ccco2)c1 | -3 | 0 | 3 | 0 | 0 | -19%
CN1C(=O)CSC1=Nc1ccc(Br)cc1 | -7 | -5 | -4 | 0 | 1 | u
Cc1cccc(N(C(=O)c2snc(C(N)=O)c2N)C(C(=O)NCC2CCCO2)c2ccc(N(C)C)cc2)c1 (configuration not stated) | -8 | -4 | 4 | 0 | 3 | 0%
CCCCSc1nc(O)cc(=O)n1CC | -9 | -2 | 38* | 2 | 5 | -14%
O=C1c2ccccc2-c2cccc(NS(=O)(=O)c3ccc(C(F)(F)F)cc3)c21 | 3 | 0 | 55* | 15 | 1 | 28µM*
Cc1nnc2ccc(-c3cccc(NS(=O)(=O)c4ccccc4[N+](=O)[O-])c3)nn12 | 4 | 1 | 3 | 0 | 9 | -21%
N=C(N)SCc1ccc(Cl)cc1Cl | 6 | 2 | 34* | -3 | 1 | 0%
O=C(NCc1ccccc1Br)c1ccc2nc(N3CCCCC3)sc2c1 | -28 | -8 | 0 | 0 | 0 | -20%
Cn1cc(S(=O)(=O)N2CCc3ccccc32)cc1C(=O)Nc1ccc(Cl)cc1 | -37* | -2 | 7 | 0 | 0 | -5%
COc1ccc(CCNC(=O)Cn2c(=O)c3cccn3c3ccc(F)cc32)c(OC)c1 | 1 | 0 | 5 | 0 | -3 | -8%
CN(CC(=O)N1CCCC1)S(=O)(=O)c1ccc(Cl)cc1 | -4 | 2 | 3 | 0 | 30* | -24%
Cc1ccc(C)c(OCCC(=O)OCC(=O)Nc2ccc(N3CCOCC3)cc2)c1 | -53* | -5 | 9 | -1 | 4 | -8%
Cc1ccc(S(=O)(=O)N2CCCC2C(=O)OCc2nc3ccccc3s2)cc1 (configuration not stated) | 1 | -3 | 45* | -2 | 0 | -18%
COc1cc(NC(=O)c2noc3c2CCc2ccccc2-3)cc(OC)c1OC | -4 | 1 | -1 | 1 | 10 | u
Cc1ccc(NC(=O)Cn2c(=O)n(Cc3ccccc3)c(=O)c3c(C)c(C(=O)N(C)C)sc32)c(C)c1 | -4 | 2 | 2 | -1 | 0 | -34%
SMILES | D1 antag | D1 potentiator | D1 ag | TRHR ag | TRHR enhancer | USP1 inh
COc1ccccc1-c1c(C)nn2c(N3CCN(c4ccc(F)cc4)CC3)cc(C)nc12 | -1 | -1 | -1 | -1 | 3 | -5%
COC(=O)c1ccc(NC(=O)CSc2ccccn2)cc1 | 7 | -6 | 4 | -1 | 5 | -12%
COc1ccc(CN2C(=O)[C@@H]3C(c4ccc(F)cc4)=NO[C@@H]3C2=O)cc1 | -37* | -9 | 5 | 1 | -2 | -20%
COc1cccc(NC(=S)N2CCCC2c2ccc(OC)c(OC)c2)c1 (configuration not stated) | -61* | -5 | -1 | -1 | 5 | -5%
CC(NC(=O)c1ccc2c(c1)OCO2)c1ccccc1 (configuration not stated) | -6 | -7 | 4 | 0 | 20 | -18%
CCOc1ccccc1NC(=O)CN(c1ccc(OC)cc1OC)S(=O)(=O)c1ccccc1[N+](=O)[O-] | -44* | -7 | 5 | 0 | -6 | -24%
CC1CCN(C(=O)Cn2cc(SCc3cccc(F)c3)c3ccccc32)CC1 | 7 | -7 | 2 | 1 | -3 | 8%
CCC(=O)N1CCc2cc(S(=O)(=O)NCCC(=O)Nc3ccc(C)cc3)ccc21 | -9 | 0 | -1 | -1 | 0 | -16%
O=C(COc1ccccc1[N+](=O)[O-])Nc1cc(-c2nc3cc(Cl)ccc3o2)ccc1Cl | -45* | -2 | 0 | 1 | 1 | -11%
CCOc1ccccc1NC(=O)CN1C(=O)C2(SCC(=O)N2c2ccc(C)cc2)c2ccccc21 (configuration not stated) | -11 | -5 | 0 | 1 | -13 | -2%
CN1CCN(C2=Cc3ccccc3Sc3cc(F)ccc32)CC1 | -62* | -9 | 8 | 0 | 1 | -10%
O=C(C1CCC(Cn2c(=O)c3sccc3n(Cc3ccccc3F)c2=O)CC1)N1CCOCC1 (configuration not stated) | -5 | -2 | 1 | 0 | 2 | 0%
Cc1ccccc1NC(=O)COC(=O)Cc1ccsc1 | -31* | -4 | 3 | 0 | -1 | -21%
OC(COc1ccc(Br)cc1)CN1CCC(Cc2ccccc2)CC1 (configuration not stated) | -43* | -11 | 18 | 2 | 9 | -31%
